# Many of the other results were omitted from the sample, so the strongest signals are more common in it than they were.
# B1: Gal-9-hFc (Mus musculus), O08573-2 (protein)
# chain: MALFSAQSPYINPIIPFTGPIQGGLQEGLQVTLQGTTKSFAQRFVVNFQNSFNGNDIAFHFNPRFEEGGYVVCNTKQNGQWGPEERKMQMPFQKGMPFELCFLVQRSEFKVMVNKKFFVQYQHRVPYHLVDTIAVSGCLKLSFITFQTQNFRPAHQAPMAQTTIHMVHSTPGQMFSTPGIPPVVYPTPAYTIPFYTPIPNGLYPSKSIMISGNVLPDATRFHINLRCGGDIAFHLNPRFNENAVVRNTQINNSWGQEERSLLGRMPFSRGQSFSVWIICEGHCFKVAVNGQHMCEYYHRLKNLQDINTLEVAGDIQLTHVQT
# Tests used:
# Experiment in all cases: glycan array binding signal (z-score within array); higher = stronger binding
# Conditions in all cases: glycan notation: IUPAC condensed, linker removed
# [1] = molecular target: Fuc(a1-2)Gal(b1-3)GalNAc(b1-3)Gal(a1-4)Gal(b1-4)Glc
# In short: (§1)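 Glycan array data came from 3228 arrays in the Consortium for Functional Glycomics database, and only arrays with an available protein sequence were kept. Glycan names were put into IUPAC-condensed notation, and columns mapping to the same glycan were averaged. The binding signal is a within-array Z-score, averaged across arrays of one protein sequence run at different concentrations or buffers and across linkers. A negative Z-score can be read as non-binding.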
# [2] = molecular target: Fuc(a1-2)[Gal(a1-3)]Gal(b1-4)GlcNAc(b1-2)Man(a1-3)[Fuc(a1-2)[Gal(a1-3)]Gal(b1-4)GlcNAc(b1-2)Man(a1-6)]Man(b1-4)GlcNAc(b1-4)GlcNAc
# In short: as §1
# [3] = molecular target: Fuc(a1-2)[Gal(a1-3)]Gal(b1-4)GlcNAc(b1-3)[Fuc(a1-2)[Gal(a1-3)]Gal(b1-4)GlcNAc(b1-6)]GalNAc
# In short: as §1
# [4] = molecular target: Fuc(a1-2)[Gal(a1-3)]Gal(b1-4)GlcNAc(b1-6)GalNAc
# In short: as §1
# [5] = molecular target: Fuc(a1-2)[GalNAc(a1-3)]Gal(b1-4)[Fuc(a1-3)]GlcNAc
# In short: as §1
# [6] = molecular target: Fuc(a1-3)[Gal(b1-4)]GlcNAc(b1-6)GalNAc
# In short: as §1
# [7] = molecular target: Fuc(a1-3)[Gal3S(b1-4)]Glc
# In short: as §1
# [8] = molecular target: Gal(a1-3)Gal(b1-4)[Fuc(a1-3)]GlcNAc(b1-2)Man(a1-3)[Gal(a1-3)Gal(b1-4)[Fuc(a1-3)]GlcNAc(b1-2)Man(a1-6)]Man(b1-4)GlcNAc(b1-4)GlcNAc
# In short: as §1
# [9] = molecular target: Gal(a1-4)GlcNAc
# In short: as §1
# [10] = molecular target: Gal(b1-3)Gal
# In short: as §1
# [11] = molecular target: Gal(b1-3)GlcNAc(a1-3)Gal(b1-4)GlcNAc
# In short: as §1
# [12] = molecular target: Gal(b1-3)GlcNAc(b1-2)Man
# In short: as §1
# [13] = molecular target: Gal(b1-3)GlcNAc(b1-3)Gal(b1-3)GlcNAc
# In short: as §1
# [14] = molecular target: Gal(b1-3)[Neu5Ac(a2-6)]GalNAc
# In short: as §1
# [15] = molecular target: Gal(b1-3)[Neu5Ac(a2-6)]GlcNAc(b1-4)Gal(b1-4)Glc
# In short: as §1
# [16] = molecular target: Gal(b1-4)Gal
# In short: as §1
# [17] = molecular target: Gal(b1-4)GlcNAc
# In short: as §1
# [18] = molecular target: Gal(b1-4)GlcNAc(b1-3)Gal(b1-4)GlcNAc(b1-2)Man(a1-3)[Gal(b1-4)GlcNAc(b1-3)Gal(b1-4)GlcNAc(b1-2)Man(a1-6)]Man(b1-4)GlcNAc(b1-4)GlcNAc
# In short: as §1
# [19] = molecular target: Gal(b1-4)GlcNAc(b1-3)Gal(b1-4)GlcNAc(b1-2)[Gal(b1-4)GlcNAc(b1-3)Gal(b1-4)GlcNAc(b1-6)]Man(a1-6)[Gal(b1-4)GlcNAc(b1-3)Gal(b1-4)GlcNAc(b1-2)Man(a1-3)]Man(b1-4)GlcNAc(b1-4)GlcNAc
# In short: as §1
# [20] = molecular target: Gal(b1-4)GlcNAc(b1-3)Gal(b1-4)GlcNAc(b1-3)GalNAc
# In short: as §1
# [21] = molecular target: Gal(b1-4)GlcNAc(b1-3)[GlcNAc(b1-6)]Gal(b1-4)GlcNAc
# In short: as §1
# [22] = molecular target: Gal3S(b1-4)Glc6S
# In short: as §1
# [23] = molecular target: Gal3S(b1-4)[Fuc(a1-3)]GlcNAc6S
# In short: as §1
# [24] = molecular target: Gal6P(b1-4)GlcNAc
# In short: as §1
# [25] = molecular target: GalNAc(b1-4)GlcNAc
# In short: as §1
# [26] = molecular target: GalNAc4S6S(b1-4)GlcNAc
# In short: as §1
# [27] = molecular target: Glc(a1-6)Glc(a1-6)Glc
# In short: as §1
# [28] = molecular target: GlcNAc(b1-2)[GlcNAc(b1-4)]Man(a1-3)[GlcNAc(b1-4)][GlcNAc(b1-2)Man(a1-6)]Man(b1-4)GlcNAc(b1-4)GlcNAc
# In short: as §1
# [29] = molecular target: GlcNAc(b1-3)Gal(b1-4)GlcNAc(b1-3)Gal(b1-4)GlcNAc(b1-2)Man(a1-3)[GlcNAc(b1-3)Gal(b1-4)GlcNAc(b1-3)Gal(b1-4)GlcNAc(b1-2)Man(a1-6)]Man(b1-4)GlcNAc(b1-4)GlcNAc
# In short: as §1
# [30] = molecular target: GlcNAc(b1-3)Gal(b1-4)GlcNAc(b1-3)Gal(b1-4)GlcNAc(b1-3)Gal(b1-4)GlcNAc(b1-3)Gal(b1-4)GlcNAc(b1-2)Man(a1-3)[GlcNAc(b1-3)Gal(b1-4)GlcNAc(b1-3)Gal(b1-4)GlcNAc(b1-3)Gal(b1-4)GlcNAc(b1-3)Gal(b1-4)GlcNAc(b1-2)Man(a1-6)]Man(b1-4)GlcNAc(b1-4)GlcNAc
# In short: as §1
# [31] = molecular target: GlcNAc(b1-3)Gal(b1-4)GlcNAc(b1-6)[Gal(b1-3)]GalNAc
# In short: as §1
# [32] = molecular target: GlcNAc(b1-4)GlcNAc
# In short: as §1
# [33] = molecular target: Kdn(a2-3)Gal(b1-3)GlcNAc
# In short: as §1
# [34] = molecular target: Kdn(a2-3)Gal(b1-4)Glc
# In short: as §1
# [35] = molecular target: Man(a1-2)Man(a1-2)Man(a1-3)Man
# In short: as §1
# [36] = molecular target: Neu5Ac(a2-3)Gal(b1-3)GlcNAc(b1-2)[Neu5Ac(a2-3)Gal(b1-3)GlcNAc(b1-4)]Man(a1-6)[Neu5Ac(a2-3)Gal(b1-3)GlcNAc(b1-2)Man(a1-3)]Man(b1-4)GlcNAc(b1-4)GlcNAc
# In short: as §1
# [37] = molecular target: Neu5Ac(a2-3)Gal(b1-3)GlcNAc6S
# In short: as §1
# [38] = molecular target: Neu5Ac(a2-3)Gal(b1-4)GlcNAc(b1-2)Man
# In short: as §1
# [39] = molecular target: Neu5Ac(a2-3)Gal(b1-4)[Fuc(a1-3)]GlcNAc(b1-6)[Neu5Ac(a2-3)Gal(b1-3)]GalNAc
# In short: as §1
# [40] = molecular target: Neu5Ac(a2-6)Gal(b1-4)GlcNAc(b1-2)Man(a1-3)[GlcNAc(b1-4)][Neu5Ac(a2-6)Gal(b1-4)GlcNAc(b1-2)Man(a1-6)]Man(b1-4)GlcNAc(b1-4)GlcNAc
# In short: as §1
# [41] = molecular target: Neu5Ac(a2-6)Gal(b1-4)GlcNAc(b1-2)Man(a1-3)[Neu5Ac(a2-3)Gal(b1-4)GlcNAc(b1-2)Man(a1-6)]Man(b1-4)GlcNAc(b1-4)GlcNAc
# In short: as §1
# [42] = molecular target: Neu5Ac(a2-6)Gal(b1-4)GlcNAc(b1-2)Man(a1-3)[Neu5Ac(a2-6)Gal(b1-4)GlcNAc(b1-2)Man(a1-6)]Man(b1-4)GlcNAc(b1-4)[Fuc(a1-6)]GlcNAc
# In short: as §1
# [43] = molecular target: Neu5Ac(a2-6)Gal(b1-4)GlcNAc(b1-2)Man(a1-6)Man(b1-4)GlcNAc(b1-4)GlcNAc
# In short: as §1
# [44] = molecular target: Neu5Ac(a2-6)Gal(b1-4)GlcNAc(b1-3)Gal(b1-3)GlcNAc
# In short: as §1
# [45] = molecular target: Neu5Ac(a2-8)Neu5Ac(a2-8)Neu5Ac
# In short: as §1
binder,measurement,setting,value
B1,glycan array binding signal (z-score),[1],-0.29
same,glycan array binding signal (z-score),[2],1.3
same,glycan array binding signal (z-score),[3],4.4
same,glycan array binding signal (z-score),[4],0.473
same,glycan array binding signal (z-score),[5],-0.286
same,glycan array binding signal (z-score),[6],0.042
same,glycan array binding signal (z-score),[7],-0.196
same,glycan array binding signal (z-score),[8],-0.043
same,glycan array binding signal (z-score),[9],-0.452
same,glycan array binding signal (z-score),[10],0.036
same,glycan array binding signal (z-score),[11],-0.259
same,glycan array binding signal (z-score),[12],-0.243
same,glycan array binding signal (z-score),[13],0.085
same,glycan array binding signal (z-score),[14],0.317
same,glycan array binding signal (z-score),[15],-0.501
same,glycan array binding signal (z-score),[16],0.307
same,glycan array binding signal (z-score),[17],-0.167
same,glycan array binding signal (z-score),[18],1.94
same,glycan array binding signal (z-score),[19],3.74
same,glycan array binding signal (z-score),[20],0.354
same,glycan array binding signal (z-score),[21],2.07
same,glycan array binding signal (z-score),[22],4.35
same,glycan array binding signal (z-score),[23],3.57
same,glycan array binding signal (z-score),[24],-0.364
same,glycan array binding signal (z-score),[25],-0.176
same,glycan array binding signal (z-score),[26],-0.079
same,glycan array binding signal (z-score),[27],0.138
same,glycan array binding signal (z-score),[28],2.04
same,glycan array binding signal (z-score),[29],0.436
same,glycan array binding signal (z-score),[30],-0.207
same,glycan array binding signal (z-score),[31],-0.325
same,glycan array binding signal (z-score),[32],4.66
same,glycan array binding signal (z-score),[33],-0.153
same,glycan array binding signal (z-score),[34],2.38
same,glycan array binding signal (z-score),[35],-0.431
same,glycan array binding signal (z-score),[36],-0.482
same,glycan array binding signal (z-score),[37],-0.023
same,glycan array binding signal (z-score),[38],3.47
same,glycan array binding signal (z-score),[39],0.233
same,glycan array binding signal (z-score),[40],-0.272
same,glycan array binding signal (z-score),[41],-0.448
same,glycan array binding signal (z-score),[42],-0.496
same,glycan array binding signal (z-score),[43],-0.192
same,glycan array binding signal (z-score),[44],-0.307
same,glycan array binding signal (z-score),[45],2.03

# Reference: the supplement of paper PMC8728848
